# According to PubChem BioAssay (NCATS):
# Results filed as inconclusive are left out. Where a call stands in place of a potency, no number is given. Calls of active or inactive are those of the source. Calls follow the shape of the dose curve; as a rule, active = well fitted curve in the direction sought with a large enough effect; inconclusive = small, poorly fitted or top-dose-only effect, or another doubt; inactive = no such curve, though single readings can be large; an effect the other way counts as inactive or inconclusive.
# Experiments:
# [1] = system: Zika virus NS2B-NS3 protease; experiment: Primary screen GU AMC qHTS for Zika virus inhibitors (AID 1347154); settings: Zika NS2B-NS3 unlinked protease, AMC fluorogenic substrate; series mostly up to 54.1 µM; also: nearly all actives have a fitted effect of over 70% in size
# Summary of the method: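 Fluorogenic AMC-substrate cleavage by noncovalent NS2B-NS3 protease complex (25 nM, pH 8.0 Tris buffer with Tween 20) followed for 15 minutes at room temperature (~20% conversion). Percent inhibition from ex340/em450 signal change, fitted by 4-parameter Hill equation.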
# [2] = system: Zika virus NS2B-NS3 protease (unlinked complex); experiment: Primary screen GU Rhodamine qHTS for Zika virus inhibitors: Unlinked NS2B-NS3 protease assay (AID 1347159); settings: Recombinant ZIKV NS2B-NS3 protease, Rhodamine110 substrate fluorescence; series mostly up to 107 µM; also: nearly all actives have a fitted effect of over 60% in size
# Summary of the method: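 Percent inhibition came from the 15-min rise in Rhodamine110 fluorescence (1.5 microM substrate, ~15% conversion), normalized to no-inhibitor and no-enzyme wells and Hill-fitted. Unlinked protease, 25 nM, pH 8.0 Tris buffer; compounds up to 114 microM, 15-min preincubation.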
# [3] = system: Zika virus NS2B-NS3 protease (linked construct); experiment: Primary screen NINDS Rhodamine qHTS for Zika virus inhibitors (AID 1347160); settings: purified NS2B-NS3 protease, Rhodamine110 substrate fluorescence; series mostly up to 57.1 µM; also: nearly all actives have a fitted effect of over 55% in size
# Summary of the method: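 Rhodamine110-peptide cleavage (1.5 µM substrate) by 25 nM linked NS2B-NS3 enzyme at pH 8.0 (Tris, Tween 20), after 15 min RT preincubation with compounds; 15-min fluorescence change normalized to controls and Hill-fitted.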
# [4] = Confirmatory screen GU Rhodamine qHTS for Zika virus inhibitors qHTS (AID 1347157); settings: purified enzyme assay, Rhodamine110 substrate fluorescence, 15 min; series mostly up to 65.2 µM; also: potency is read from the fitted curve at half-maximal effect; nearly all actives have a fitted effect of over 70% in size
# Summary of the method: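 In dose–response format, inhibition of unlinked protease (25 nM) was measured with 1.5 microM bis-peptide Rhodamine110 substrate. Aprotinin served as the intraplate control.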
# [5] = Confirmatory screen NINDS Rhodamine qHTS for Zika virus inhibitors (AID 1347161); settings: purified enzyme assay, Rhodamine110 substrate fluorescence, 15 min; series mostly up to 114 µM; also: potency is read from the fitted curve at half-maximal effect; nearly all actives have a fitted effect of over 60% in size
# Summary of the method: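 Aprotinin served as in-plate control. Conditions: 25 nM linked NS2B-NS3, pH 8.0 Tris buffer, titrated compounds, 15 min preincubation and 15 min reaction with 1.5 microM Rhod110 substrate at room temperature.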
smiles,measurement,setting,value
Cc1cccc(Nc2nc(-c3ccncc3)cs2)c1,Potency,[1],inactive
same,Potency,[2],inactive
same,Potency,[3],inactive
N#C[C@H]1C[C@H]2C[C@@H]2N1C(=O)[C@@H](N)C12CC3CC(CC(O)(C3)C1)C2,Potency,[1],inactive
C[C@H](NC(=O)c1sccc1OCc1ccc(Cl)cc1)c1ccccc1,Potency,[1],inactive
CC(=O)O[C@]1(C(C)=O)CC[C@@H]2[C@@H]3C[C@H](C)C4=CC(=O)CC[C@]4(C)[C@H]3CC[C@@]21C,Potency,[1],inactive
O=C(NC1CCOCC1)c1ccc(-c2cc(-c3cn[nH]c3-c3ccccn3)ccn2)cc1,Potency,[1],inactive
same,Potency,[2],inactive
same,Potency,[3],inactive
Cn1c(N2CCCCS2(=O)=O)nc(C(=O)NCc2ccc(F)cc2)c(O)c1=O,Potency,[1],inactive
same,Potency,[2],inactive
same,Potency,[3],inactive
CC(C)(C)OC(=O)N[C@H]1CCCCCC=C[C@@H]2C[C@@]2(C(=O)NS(=O)(=O)C2CC2)NC(=O)[C@@H]2C[C@@H](OC(=O)N3Cc4cccc(F)c4C3)CN2C1=O,Potency,[4],49.4 µM (active)
same,Potency,[5],49.4 µM (active)
CN(C)c1cc(NC(=O)CNC(C)(C)C)c(O)c2c1C[C@@H]1C[C@H]3[C@H](N(C)C)C(=O)C(C(N)=O)=C(O)[C@@]3(O)C(=O)C1=C2O,Potency,[5],4.41 µM (active)
